Screens (PubChem BioAssay)
Most compounds without a hit are left out; they make up all but 2.9% or so of the library.
ALOX12 inh = Primary qHTS assay for inhibitors of human arachidonate 12S-lipoxygenase (ALOX12): Round 2 | Polyunsaturated fatty acid lipoxygenase ALOX12 (Homo sapiens), P18054 | purified 12hLO, xylenol orange hydroperoxide absorbance | Potency, µM (top dose mostly 108 µM), without a hit: at the top dose activity change, negative = inhibition, actives largely listed as inhibitors | hit rate 1.1% among 580,000 | AID 1671190, 2021; further: potency means the concentration at half of the fitted maximal effect; on the % scale 0 is the no-effect control and ±100 the full control effect
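Hydroperoxide product was detected by ferrous iron/xylenol orange as the 573 to 405 nm absorbance ratio. Arachidonic acid at 40 uM (final) was turned over for 30 min at room temperature by 150 nM human 12hLO, pH 7.0 Hepes buffer, after 15 min compound preincubation.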
PI5P4Ka inh = qHTS for Inhibitors of phosphatidylinositol 5-phosphate 4-kinase (PI5P4K); PI5P4Kalpha enzyme, ADP-Glo luminescence, 60 min; hits give low values; max response, %; hit rate 1.2% among 330,000; AID 652105, 2013; active means max response of -50% or lower; inconclusive means between -30% and -50%; inactive means -30% or higher; further: value at the top dose of about 77 µM; on the % scale 0 is the no-effect control and ±100 the full control effect
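Single end-point luminescence (ADP-Glo) quantified ADP from PI5P4Kalpha turnover; ATP 5 microM final, 1 h at RT, 0.1% CHAPS and 0.28 mM EGTA in HEPES pH 7.4.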
POLB inh = qHTS Assay for Inhibitors of DNA Polymerase Beta; hit rate 1.3% among 340,000; Potency, µM (series often up to 114 µM), for the others: at the highest dose activity change, negative = inhibition, actives largely listed as inhibitors; AID 485314, 2010; Pol beta primer extension/strand displacement, fluorescence kinetic; further: potency means the concentration at half of the fitted maximal effect; on the % scale 0 is the no-effect control and ±100 the full control effect
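Pol beta (10 nM) and compounds were preincubated 15 min at room temperature, then 50 nM substrate (final) started primer extension/strand displacement. Reads were taken at 0 and 10 min; concentration-response data were fitted to a four-parameter Hill equation.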
POLK inh = qHTS for Inhibitors of Polymerase Kappa. hit rate 0.53% among 400,000. DNA polymerase kappa (Homo sapiens), Q9UBT6. purified Pol kappa, fluorescent DNA synthesis assay, 10 min. Potency, µM (top dose mostly 107 µM), for the others: at the top dose activity, negative = inhibition, hits mostly inhibitors; further: potency means the concentration at half of the fitted maximal effect; on the % scale 0 is the no-effect control and ±100 the full control effect
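Kinetic fluorescence readout at 0 and 10 min followed reaction start with substrate at 50 nM final. Beforehand, enzyme (10 nM Pol kappa) stood 15 min with compound at room temperature; buffer-only wells were negative controls.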
POLI inh = qHTS for Inhibitors of Polymerase Iota; DNA polymerase iota (Homo sapiens), Q9UNA4; Pol iota fluorescent replication assay, 10 min; Potency, µM (doses to about 115 µM), inactives show at the top dose activity, negative = inhibition, actives largely listed as inhibitors; hit rate 1% among 390,000; AID 588590, 2011; further: potency means the concentration at half of the fitted maximal effect
Target sequence (Q9UNA4 whole entry, looked up): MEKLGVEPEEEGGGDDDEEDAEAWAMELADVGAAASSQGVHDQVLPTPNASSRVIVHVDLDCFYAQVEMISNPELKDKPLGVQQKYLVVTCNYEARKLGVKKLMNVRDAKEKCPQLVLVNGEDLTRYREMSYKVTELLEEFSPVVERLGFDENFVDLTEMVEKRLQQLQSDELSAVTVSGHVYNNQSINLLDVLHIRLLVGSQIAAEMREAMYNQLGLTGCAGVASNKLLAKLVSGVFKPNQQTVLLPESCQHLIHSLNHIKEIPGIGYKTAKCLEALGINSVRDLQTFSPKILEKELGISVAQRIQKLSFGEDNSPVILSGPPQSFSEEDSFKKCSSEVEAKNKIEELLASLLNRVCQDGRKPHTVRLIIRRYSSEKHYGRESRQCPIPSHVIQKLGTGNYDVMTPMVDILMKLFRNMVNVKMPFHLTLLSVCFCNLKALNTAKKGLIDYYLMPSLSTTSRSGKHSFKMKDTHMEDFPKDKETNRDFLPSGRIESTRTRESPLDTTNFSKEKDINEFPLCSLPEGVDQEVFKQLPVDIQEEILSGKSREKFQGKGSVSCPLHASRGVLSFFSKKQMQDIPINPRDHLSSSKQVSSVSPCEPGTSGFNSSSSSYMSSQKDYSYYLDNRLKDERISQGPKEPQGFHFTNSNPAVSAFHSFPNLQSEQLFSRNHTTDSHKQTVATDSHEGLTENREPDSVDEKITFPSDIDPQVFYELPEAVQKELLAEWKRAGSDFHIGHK
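Fluorescent replication assay read twice, at 0 min and 10 min after adding 50 nM (final) substrate. Enzyme (10 nM) and compounds were first incubated 15 min at room temperature; enzyme-free buffer wells were negative controls.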
POLH inh = qHTS for Inhibitors of Polymerase Eta; Potency, µM (top dose mostly 114 µM), without a hit: at the top dose activity change, negative = inhibition, hits mostly inhibitors; recombinant Pol eta, fluorescent DNA replication assay; hit rate 1.2% among 390,000; AID 588591, 2011; further: potency means the concentration at half of the fitted maximal effect; on the % scale 0 is the no-effect control and ±100 the full control effect
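Pol eta at 10 nM preincubated with compounds 15 min at room temperature; reaction started with fluorescent substrate (50 nM final) and read kinetically at 0 and 10 min.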
An asterisk follows results filed as active; ? = inconclusive; / = no result given; ! = repeats disagree; [ ] = another dose, or the depositor's remark. Unless noted, the call rests on the fitted dose curve; in most records, active means well fitted inhibition curve with a large enough effect; inconclusive means small, poorly fitted or top-dose-only effect, or another doubt; inactive means no such curve, though single readings can be large or run the other way.

SMILES	ALOX12 inh	PI5P4Ka inh	POLB inh	POLK inh	POLI inh	POLH inh
COC(=O)/C=C1\SC(=NC(=O)c2ccc(OC)cc2)NC1=O	?	-0.7	11.8%	-1.9%	0.7%	-16.3%
COc1ccc(Nc2cc(C)nc(N3CCOCC3)n2)cc1	47.7%	-1.0	24.0%	-10.3%	31.6µM*	3.9%
O=C(NN1C(=O)NC2(CCCCC2)C1=O)c1nn(-c2ccccc2)c(=O)c2ccccc12	1.3%	/	/	/	/	/
O=C(O)c1ccccc1N/N=C\c1ccnc2ccccc12	?	-68.2*	?	-4.6%	-22.3%	?
CC(=O)CSc1ncnc2scc(-c3ccc(F)cc3)c12	-0.8%	-4.6	-28.5%	-3.9%	1.8%	-17.5%
COc1ccc(NC(=S)NCCc2c[nH]c3ccccc23)cc1	50.1µM*	-8.9	9.1%	-15.8%	5.7%	-20.4%
CCOc1ccc(CNCCCSc2ncccn2)cc1	1.9%	-0.2	50.4%	10.5%	9.8%	-14.3%
S=C(NCCCc1ccccc1)Nc1ccc(Br)cc1Cl	44.7µM*	/	/	/	/	/
COc1ccc(S(=O)(=O)NC(C)C(=O)NCc2ccncc2)cc1C (configuration not stated)	-5.0%	5.5	-0.3%	-7.3%	88.4%	-13.5%
COc1ccc(NC(=O)c2cc(-c3ccccc3)on2)cc1OC	0.0%	6.7	22.2%	-14.1%	14.5%	-0.9%
CCc1ccc2oc(-c3cccc(NC(=O)COc4ccc([N+](=O)[O-])cc4)c3)nc2c1	-38.1%	/	/	/	/	/
CC(=O)Nc1ccc(NC(=O)CC(C)c2ccccc2)cc1 (configuration not stated)	0.8%	/	/	/	/	/
COC1=CC(=NCl)C=CC1=NCl	/	-61.9*	/	/	/	/
Cc1nc(N2CCC(C)CC2)c2c(C)c(C(=O)Nc3cccc(C(F)(F)F)c3)sc2n1	3.3%	24.1	0.4%	-27.2%	19.2%	-11.8%
Cc1c(Br)ccc(NC(=O)Cn2nc(-c3cccs3)ccc2=O)c1C	-1.6%	7.6	17.8µM*	-8.5%	50.1µM*	-25.3%
COc1ccc(NC(=O)[C@@H]2C[C@@H](c3cccc(C(F)(F)F)c3)N(C)C2)cc1	3.5%[176 µM]	/	/	/	/	/
O=C(CN1CCCc2ccccc21)NC(=O)NCc1ccco1	-23.0%	/	7.1%	-22.3%	3.3%	0.6%
CCOC(=O)c1ccc2c(c1)n(CC)c(/C=C/N(C)c1ccccc1)[n+]2CC	?	-7.7	-25.3%	-15.1%	16.5%	-13.4%
O=C(/C=C/Nc1ccccc1C(=O)O)c1cccs1	-7.0%	-6.6	10.8%	0.9%	22.0%	-7.0%
COc1cc(CN2CCN(S(=O)(=O)c3ccccc3)CC2)cc(OC)c1O	1.8%	/	?	-11.3%	2.3%	-11.5%
COc1ccc(NC2CCCN(C(=O)CCN3CCOCC3)C2)cc1 (configuration not stated)	-7.4%	-8.3	3.7%	-1.6%	79.4µM*	-2.6%
O=C(O)C1CCCCC1C(=O)Nc1nc(-c2ccc(Cl)s2)cs1 (configuration not stated)	?	?	15.8µM*	?	?	44.7µM*
CCc1ccc2[nH]c(C)c(CN(CC)CC)c(=O)c2c1	74.3%	/	/	/	/	/
O=C(O)CSc1ncnc2scc(-c3ccccc3)c12	13.3%	-76.5*	-13.0%	2.2%	40.2%	-3.7%
COc1cc(N=c2ssnc2Cl)cc(OC)c1OC	?	-68.7*	10.3%	-6.2%	?	-10.9%
SMILES	ALOX12 inh	PI5P4Ka inh	POLB inh	POLK inh	POLI inh	POLH inh
COC(=O)C1=C(C)N(Cc2ccccc2)C(=S)NC1c1cccc(OC)c1 (configuration not stated)	31.6µM*	/	/	/	/	/
C/C=C(/C)C(=O)Nc1cccc(C2=NOC3(C2)C[C@H](C(N)=O)N(C(=O)c2ccc(Cl)cc2)C3)c1 (some centres not stated)	?	-1.5	-4.0%	5.3%	41.2%	-13.5%
Cc1ccc(NC(=O)N2CC(c3nnc(-c4ccncc4)o3)C3(CCOCC3)C2)cc1C (configuration not stated)	-3.8%	/	/	/	/	/
CC(C)(C)C(=O)COC(=O)c1c2c(nc3ccccc13)CCC2	-28.0%	?	17.8µM*	-11.0%	?	79.4µM*
COc1cc(/C=N/Nc2ccc(F)cc2F)cc(OC)c1O	?	2.2	2.6%	-16.1%	-4.5%	-16.4%
CSc1oc(-c2ccco2)nc1S(=O)(=O)c1ccc(C)cc1	?	-8.0	0.4%	-15.0%	39.6%	-5.9%
CCc1ccc(-c2nn(C)c(=O)c3c2CCCC3)cc1S(=O)(=O)Nc1cccc(C(C)=O)c1	-2.9%	/	/	/	/	/
COc1ccc(CCNC(=S)Nc2ccc(C(C)C)cc2)cc1	39.8µM*	6.2	-26.0%	-7.7%	-4.7%	-7.7%
CCN1C(=NCCc2ccc(Br)cc2)N[C@@H](c2ccccc2)[C@H](C(=O)OC)[C@H]1C	44.7µM*	-3.7	10.7%	5.0%	-17.0%	-5.7%
Oc1ccc(-n2nnnc2SCc2ncc(-c3ccc(Cl)cc3)o2)cc1	31.6µM*	/	/	/	/	/
O=C(Nc1cccc(Cl)c1)OCCOCCOC(=O)Nc1cccc(Cl)c1	-3.8%	24.0	/	-4.5%	12.4%	-16.8%
NC(=O)CSc1nnc(CNC(=O)c2ccc(Cl)cc2)n1-c1ccccc1	0.1%	/	/	/	/	/
CN(C)c1ccc(NC(=O)Cn2c(SCc3ccc(F)cc3)nc3cccnc32)cc1	-23.4%	/	17.8µM*	-7.4%[60.1 µM]	-4.7%	-13.8%
Cc1ccc(OCCOc2cccc(/C=C(/C#N)c3ccccc3)c2)cc1	7.2%	/	/	/	/	/
O=C(/C=C/c1ccc(Cl)cc1)c1cc(Cl)cc(Cl)c1O	3.55µM*	/	/	/	/	/
O=C(CNC(=O)c1cccc(Br)c1)N/N=C/c1cc(Br)cc(Br)c1O	?	?	-17.2%	-2.4%	7.8%	-2.8%
C=CCn1cc(CN(Cc2ccco2)Cc2cccs2)c(C)n1	12.6µM*	/	/	/	/	/
Cc1ccccc1NC(=O)C1CCN(c2nc3ccccc3o2)CC1	-24.1%	/	/	/	/	/
CCCCN(C(=O)C(=O)c1c(C)[nH]c2ccccc12)c1ccccc1	-2.4%	/	/	/	/	/
COc1ccc(CCNc2nc(SCc3ccc(Cl)cc3)nc3ccccc23)cc1OC	-22.8%	/	28.0%	-0.2%[60.1 µM]	12.7%	-21.7%
COc1ccc(O)c(O)c1/C=C1\[C@@H](C)CCC2C(C)(C)CCC[C@]12C (some centres not stated)	2.24µM*	/	/	/	/	/
COc1cccc(NC(=O)NC[C@H]2O[C@@H](CO)[C@@H](O)[C@H]2N2CCN(c3ccccc3OC)CC2)c1	17.8µM*	/	/	/	/	/
COCCN(C(=O)c1cc(-c2ccco2)nc2ccccc12)c1c(N)n(Cc2ccccc2)c(=O)[nH]c1=O	-3.9%	-83.7*	/	?	17.8µM*	22.4µM*
